High-throughput results as filed in PubChem BioAssay.
The list is not random: actives were taken first. Their share in the collection is about 6.2%.
MARV entry inh: inhibitors of Marburg virus binding or cell entry | Marburg virus pseudotyped entry inhibition, cell reporter | AID 540276 | 300,000 tested, 1.8% active | Potency, µM (highest dose often 37.8 µM), most hits filed as inhibitors; calls by dose curve; tested in HEK293 cells
Lassa entry inh: inhibitors of Lassa virus binding or cell entry. AID 540256. Lassa virus pseudotype entry inhibition, cell reporter. 300,000 tested, 1.2% active. Potency, µM (doses to about 37.9 µM), hits mostly inhibitors; calls by dose curve; tested in HEK293 cells; also: nearly all actives have a fitted effect of over 50% in size
FMDV inh: blocks foot and mouth disease virus | FMDV antiviral cell-based qHTS | AID 1159524 | Potency, µM (top dose mostly 57.9 µM), hits mostly inhibitors | 410,000 tested, 1.2% active; calls by dose curve; tested in HEK293T cells; also: read-out not given here; nearly all actives have a fitted effect of over 45% in size
HCMV inh: inhibitors of human cytomegalovirus; HFF cells, HCMV-luciferase reporter, 72 h; stronger effect = lower value; activity change, negative = inhibition, % at 57.5 µM; 410,000 tested, 4.5% active; AID 1259415; in the data active = activity change below about -60%; inconclusive = no clear call, values can overlap the other calls; inactive = above about -39%
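Steps: HFFs plated, 16 h 37C; compounds added; HCMV-luciferase added to MOI 1 PFU/cell; 72 h 37C; OneGlo reagent, 5 min room temperature; luminescence read, normalized to controls.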
Large screens that a line does not name were inactive; ! = a repeat was not active.

CN1CCN(NC(=O)c2ccccc2F)CC1	none
O=C(CSc1nnc(Cn2nnc3ccccc32)o1)Nc1cccc(Cl)c1	none
COc1c2ccccc2nc2occc12	none (no result: MARV entry inh, Lassa entry inh, HCMV inh)
Cc1ccc(OCc2cn3cccnc3n2)cc1	none
CC(=O)Nc1cccc(-c2ccnc3c2CC(C)(C(=O)Nc2ccccc2)O3)c1 (centres undefined)	HCMV inh inconclusive (no result: MARV entry inh, Lassa entry inh)
O=c1[nH]c2ccccc2n1CCCN1CCN(C(c2ccccc2)c2ccccc2)CC1	MARV entry inh 12.6µM, Lassa entry inh 18.4µM (no result: FMDV inh, HCMV inh)
CC(=O)N1CCCc2cc(S(=O)(=O)Nc3ccc(C)c(F)c3)ccc21	none (no result: MARV entry inh)
Cc1cc(C)c2[nH]c(=S)cc(C)c2c1	none
CC(=O)N1CCc2cc(S(=O)(=O)Nc3ccc(C)cc3)ccc21	MARV entry inh inconclusive, HCMV inh -64
Cc1ccc(C(C)C)c(OCC(=O)N/N=C/c2ccc(S(=O)(=O)O)o2)c1	none (no result: MARV entry inh, Lassa entry inh)
O=C(NCC1CC1)Nc1ccc(Cl)cc1	HCMV inh -95 (no result: MARV entry inh, Lassa entry inh)
COc1cccc(-c2nnc(NC(=O)Cc3cccs3)s2)c1	none
COCCNC(C(=O)Nc1ccc([N+](=O)[O-])cc1Br)c1ccccc1 (centres undefined)	FMDV inh inconclusive, HCMV inh -82
O=C(NCc1ccccc1F)Nc1nnc([C@H]2C[C@H](O)[C@@H](CO)O2)s1	HCMV inh -93 (no result: MARV entry inh, Lassa entry inh)
Cc1ccc(NC(=O)c2ccc(C)c(NC3=NC4CS(=O)(=O)CC4S3)c2)cc1C (centres undefined)	none (no result: MARV entry inh, Lassa entry inh)
CC12CC(c3ccccc3O1)C(C(=O)OCc1ccccc1)C(=O)N2 (centres undefined)	none
CC(=O)Oc1cc2c(cc1OC(C)=O)C(=O)CCCC2	none (no result: MARV entry inh, Lassa entry inh)
COc1ccc(F)cc1-c1cc(NC=O)c2ncc(-c3cc(OC)c(OC)c(OC)c3)n2c1	FMDV inh 32µM, HCMV inh -76 (no result: MARV entry inh, Lassa entry inh)
OC(CN1C2=NCCN2c2ccccc21)c1ccccc1 (centres undefined)	none
CCN(CC(=O)Nc1ccc(NC(C)=O)cc1)C(=O)CN1C(=O)NC2(CCCC2)C1=O	none
CCc1nnc(NS(=O)(=O)c2ccc(NC(=O)c3cc(Cl)ccc3OC)cc2)s1	none (no result: MARV entry inh, Lassa entry inh)
Cc1cccc(C)c1N(CC(=O)N/N=C/c1cc(Br)c(C)o1)S(C)(=O)=O	none
CC(C)CN(C(=O)CSc1nc2ccccc2[nH]1)C1CCS(=O)(=O)C1 (centres undefined)	none
COc1ccc(C(=O)C2CCCN(C(=O)CCc3scnc3C)C2)c(C)c1 (centres undefined)	HCMV inh -76
Cc1ccc(-c2nc(-c3ccccn3)no2)cc1Cl	MARV entry inh inconclusive, Lassa entry inh 1.4µM, HCMV inh -64
Cc1c(Cl)sn(-c2ccc(Cl)cc2)c1=O	MARV entry inh inconclusive, Lassa entry inh 9.2µM, FMDV inh inconclusive, HCMV inh -101
Cc1nc2c(-c3ccccc3)cnn2c(N)c1-c1ccccc1	MARV entry inh inconclusive, Lassa entry inh inconclusive, FMDV inh inconclusive, HCMV inh -91
Cc1ccc(S(=O)(=O)N2C[C@H]3n4c(=O)ccc(=O)n4C[C@H](OC(=O)NCc4ccccc4F)[C@@]3(O)C2)cc1	FMDV inh 20µM, HCMV inh -102 (no result: MARV entry inh, Lassa entry inh)
Cc1cc(NC(=O)CS(=O)CC(=O)Nc2c(C)cccc2C)ccc1-n1cnnn1 (centres undefined)	MARV entry inh inconclusive
Cc1cc(NC(=O)c2ccccc2F)n(-c2nc3ccccc3[nH]2)n1	none
O=C(COC(=O)c1cc(=O)[nH]c(=O)[nH]1)Nc1cccc(S(=O)(=O)N2CCCCC2)c1	none
Cc1ccc2c(Cl)cc(Cl)c(OCC(=O)Nc3cc(S(=O)(=O)N(C)C)ccc3C)c2n1	MARV entry inh 4µM, Lassa entry inh inconclusive, FMDV inh inconclusive
COc1ccccc1NC(=O)c1ccc(NC(=O)COC(=O)C2(C)CC2(Cl)Cl)cc1 (centres undefined)	FMDV inh 35µM
O=C(Nc1ccccc1SCC1CSc2nc3ccccc3c(=O)n21)c1cccc(Cl)c1 (centres undefined)	MARV entry inh inconclusive, Lassa entry inh 2.5µM, HCMV inh -96
Cc1ccc(NC(=S)NC(=O)/C=C/c2ccco2)c(O)c1	FMDV inh inconclusive, HCMV inh -64
Cc1cc(C)c(NC(=O)CS(=O)CC(=O)Nc2ccc(-n3cnnn3)c(C)c2)c(C)c1 (centres undefined)	MARV entry inh inconclusive, Lassa entry inh inconclusive, HCMV inh -69.3
Cc1noc(C)c1C(=O)Nc1nc2ccccc2s1	MARV entry inh inconclusive
Cc1ccc(-c2cc(C(=O)N3CCOCC3)no2)cc1	MARV entry inh 2µM, HCMV inh -61 (no result: Lassa entry inh)
CCOC(=O)c1ccc2ncc(C(=O)OCC)c(NCCc3ccc(OC)c(OC)c3)c2c1	Lassa entry inh inconclusive
CCCCNC(=O)c1ccc(NC(=O)C2CCCO2)cc1 (centres undefined)	HCMV inh -90
COC(=O)C1=C(C)N(Cc2cccc(C(F)(F)F)c2)C(=NCc2ccc3c(c2)OCO3)NC1c1ccc(F)cc1 (centres undefined)	HCMV inh -85.3 (no result: MARV entry inh, Lassa entry inh, FMDV inh)
Cc1nc2cc(N3CCCCC3)c(NC(=O)c3ccncc3)cc2c(=O)n1Cc1ccccc1	none
Cc1ccccc1-c1ncc(CN2CCC(CO)(CCCc3ccccc3)CC2)cn1	HCMV inh -64.2 (no result: MARV entry inh, Lassa entry inh)
COc1ccc(-c2nc3cc(NC(=O)Cc4ccc(Cl)cc4)ccc3o2)cc1OC	Lassa entry inh inconclusive, HCMV inh -94 (no result: MARV entry inh)
CN(C(=O)CNC(=O)OCc1ccccc1)c1ccc(Br)cc1C(=O)c1ccccc1Cl	MARV entry inh 5.8µM, Lassa entry inh inconclusive, FMDV inh inconclusive, HCMV inh inconclusive
CCCC(=O)Nc1ccc2nc(SCCOc3ccccc3)sc2c1	HCMV inh -60
O=C(c1cc(-c2ccc(Cl)cc2Cl)on1)N1CCCC1	MARV entry inh inconclusive, Lassa entry inh 3.5µM
Cc1ccc(NC(=O)Cn2c(=O)n(CC(=O)NCCc3ccccc3)c(=O)c3ccccc32)cc1C	none
CC(=O)c1cn(C)c(=O)c2ccccc12	none (no result: MARV entry inh, Lassa entry inh)
Cc1ccc(NC(=O)c2ccccc2Cl)cc1-n1cnnn1	MARV entry inh inconclusive
COCCNC(=O)Cn1cnc2c1c(=O)n(C)c(=O)n2C	none
Cc1ccc(NC(=O)c2ccc(N3CCOCC3)c([N+](=O)[O-])c2)cc1S(=O)(=O)N1CCOCC1	MARV entry inh inconclusive, FMDV inh 12.6µM, HCMV inh -97.9
CCOc1ccc(S(=O)(=O)N2CCN(S(=O)(=O)c3ccc(C(C)=O)cc3)CC2)cc1	none
O=C(COc1ccc(-c2ccccc2)cc1)N/N=C/c1ccccc1Br	none
O=C(N/N=C/CCc1ccccc1)c1ccc(CN2c3cccc4cccc(c34)S2(=O)=O)cc1	FMDV inh 40µM, HCMV inh inconclusive
O=C(Nc1nc(-c2cc3ccccc3o2)cs1)c1ccc(S(=O)(=O)N2CCCC2)cc1	MARV entry inh inconclusive, Lassa entry inh inconclusive, FMDV inh inconclusive, HCMV inh -84
COC(=O)c1ccccc1NC(=O)c1nc(S(=O)(=O)Cc2ccccc2)ncc1Cl	FMDV inh 31.6µM, HCMV inh -110.0 (no result: MARV entry inh, Lassa entry inh)
CC(C)C[C@H]1CNC(=S)N1CC1CCCN1C[C@H](Cc1ccc(O)cc1)N1C[C@H](Cc2ccccc2)N(CC2CCCCCC2)C1=S (some centres undefined)	none (no result: MARV entry inh, Lassa entry inh)
